Source: PubChem BioAssay
The list is not random: actives were taken first. Their share in the collection is about 19%.
HepG2 tox – qHTS for Inhibitors of TGF-b: Cytotox Counterscreen; 410,000 compounds, 0.76% hits; AID 588856, 2011; HepG2 CAGA-GFP viability, ATP luminescence, 18 h; Potency, µM (doses to about 46.1 µM), actives largely listed as cytotoxic
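CellTiter-Glo luminescence gave cytotoxicity after 18 hours at 37 degrees C. The cells were HepG2 CAGA-GFP in 1% FBS DMEM, stimulated with 500 pg/mL TGF-beta after compound addition. %Activity was normalised to no-cell wells (complete cell-killing) and DMSO (no toxicity), and curves were fitted and classified.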
S-ASM inh – Inhibitors of Secretory Acid Sphingomyelinase (S-ASM): qHTS. AID 504937, 2011. 340,000 compounds, 0.006% hits. Potency, µM (doses to about 57.5 µM), actives largely listed as inhibitors. Sphingomyelin phosphodiesterase (Homo sapiens), P17405. placental ASM, HMU-PC fluorogenic substrate, 60 min
Target sequence (P17405 47-631 limits assumed): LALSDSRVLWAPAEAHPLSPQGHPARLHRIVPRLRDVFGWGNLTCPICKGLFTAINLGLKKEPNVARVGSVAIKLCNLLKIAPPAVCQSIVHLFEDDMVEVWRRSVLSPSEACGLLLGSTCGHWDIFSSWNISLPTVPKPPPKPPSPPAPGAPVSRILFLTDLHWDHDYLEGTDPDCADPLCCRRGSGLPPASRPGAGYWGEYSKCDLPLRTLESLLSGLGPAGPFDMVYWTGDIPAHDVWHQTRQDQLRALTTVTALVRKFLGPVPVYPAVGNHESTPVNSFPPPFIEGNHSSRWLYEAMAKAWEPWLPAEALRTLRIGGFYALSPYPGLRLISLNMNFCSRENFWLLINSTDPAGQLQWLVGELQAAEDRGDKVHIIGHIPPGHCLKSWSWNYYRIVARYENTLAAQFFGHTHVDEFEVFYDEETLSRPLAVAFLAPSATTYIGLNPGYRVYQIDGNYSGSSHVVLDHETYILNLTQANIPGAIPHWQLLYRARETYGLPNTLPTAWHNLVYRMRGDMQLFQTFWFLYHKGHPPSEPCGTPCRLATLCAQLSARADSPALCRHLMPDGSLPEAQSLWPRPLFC
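Fluorescence read-out (Ex 386 nm, Em 447 nm) after stopping the reaction at pH 10. Enzyme: ASM from human placenta; substrate HMU-PC0, 9 uM final; 60 min, 37 °C. Compound preincubation 10 min, ambient temperature.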
DT40 TDP1 no CPT – qHTS for Inhibitors of human tyrosyl-DNA phosphodiesterase 1 (TDP1): qHTS in cells in absence of CPT; AID 686978, 2013; Potency, µM (doses to about 46.2 µM), actives largely listed as inhibitors; 420,000 compounds, 15% hits; DT40 Tdp1-/- hTDP1 cells, no CPT, ATP luminescence, 48 h; also: nearly all actives have a fitted effect of over 55% in size
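Stably hTDP1-transfected Tdp1-null chicken DT40 cells were treated with library compounds minus camptothecin and grown for at least 48 hr at 37 °C, after which cellular ATP was quantified by luminescence.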
TGFb SMAD3 inh – qHTS for Inhibitors of TGF-b | HepG2 CAGA-GFP TGF-b/SMAD3 reporter, GFP fluorescence, 18 h; TGF-beta stimulated, 500 pg/mL final | Potency, µM (doses to about 46.1 µM), actives largely listed as inhibitors | 410,000 compounds, 1.2% hits; also: nearly all actives have a fitted effect of over 65% in size
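Inhibition of TGF-beta-driven CAGA-GFP reporter expression in HEPG2 cells is measured by cellular GFP fluorescence after 18 h stimulation with 500 pg/mL recombinant TGF-beta in 1% FBS medium at 37 degrees C.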
IL1B secr inh – qHTS for Inhibitors of Inflammasome Signaling: IL-1-beta AlphaLISA Primary Screen. THP-1 LPS/ATP IL-1B secretion, AlphaLISA, 16 h; active compounds read low. activity change, % at 57.5 µM. 360,000 compounds, 4.7% hits; in the data active = activity change below about -50%; inconclusive = mostly about -30% to -49%
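THP-1 cells pretreated 1 hr with compounds (up to 57.5 uM final), then stimulated with LPS (250 ng/mL final) plus ATP (1.25 mM final); secreted IL-1B measured by AlphaLISA after 16 hr, decreased signal indicating inhibition.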
DT40 TDP1 CPT – qHTS for Inhibitors of human tyrosyl-DNA phosphodiesterase 1 (TDP1): qHTS in cells in presence of CPT; chicken DT40 Tdp1-/-;hTDP1 cells + 20 nM CPT, ATP luminescence, 48 h; Potency, µM (highest dose often 46.2 µM), actives largely listed as inhibitors; 420,000 compounds, 12% hits; AID 686979, 2013; also: nearly all actives have a fitted effect of over 55% in size
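Chicken DT40 Tdp1-/- cells stably complemented with human TDP1 were seeded at 400 cells/well in medium containing 20 nM camptothecin, exposed to pin-transferred compounds, and grown at 37 °C for at least 48 hr. Viability was read as ATP luminescence.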
A number is an active result; . = inactive; ? = inconclusive; / = not tested or not shown; [ ] = dose if it differs, or a comment. Unless noted, calls follow the shape of the dose curve; as a rule, active = well fitted curve in the direction sought with a large enough effect; inconclusive = small, poorly fitted or top-dose-only effect, or another doubt; inactive = no such curve, though single readings can be large; an effect the other way counts as inactive or inconclusive.

SMILES	HepG2 tox	S-ASM inh	DT40 TDP1 no CPT	TGFb SMAD3 inh	IL1B secr inh	DT40 TDP1 CPT
CC(C)(C)C(=O)Nc1ccccc1C(=O)NCCC(=O)Nc1ccccc1	.	.	.	.	.	.
c1ccc(N2CCN(c3ncccn3)CC2)cc1	.	.	.	.	.	.
O=C(C[n+]1ccc(C(=O)c2ccccc2)cc1)Nc1ccc(C(F)(F)F)cc1	.	.	16µM	.	-60	23µM
CCc1ccc(OCC(=O)NNC(=O)c2cnccn2)c(Br)c1	.	.	8.2µM	.	.	5.8µM
CCN1C(=O)C(NC(C)=O)c2cc(Br)ccc21 (stereo unspecified)	.	.	?	.	.	.
Cc1ccc(-c2csc3nc4c5ccccc5c(NCCCN(C)C)nn4c(=O)c23)cc1	14µM	.	18µM	?	?	?
CCCNC(=O)c1cc(S(=O)(=O)N2CCc3ccccc32)ccc1F	.	.	15µM	.	.	5.2µM
O=C(NCCC1CCCCN1S(=O)(=O)c1ccc(F)cc1)C(=O)NC1CCCC1 (stereo unspecified)	.	.	?	.	.	?
O=C(NCC1CCCO1)c1ccc([N+](=O)[O-])s1 (stereo unspecified)	.	.	25.9µM	.	.	13µM
Cc1onc(C(=O)NN)c1-c1csc(COc2ccc(Cl)cc2)n1	.	.	15µM	.	.	21µM
Cc1cc(SCC(=O)NN)c2cc(Br)ccc2n1	.	.	?	?	-92.4	?
CN1CCN(S(=O)(=O)c2cccc(C(=O)N(Cc3nnc(-c4ccccc4Cl)o3)C3CC3)c2)CC1	.	.	.	.	.	.
COc1ccc(-n2c(C)cc(/C=C3\C(=O)NN(c4ccccc4)C3=O)c2C)cc1	.	.	.	.	.	.
COc1cc(SC)ccc1C(=O)OCC(=O)N1CC(=O)Nc2ccccc21	.	.	?	.	.	.
COc1cccc(N2CC(O)=C(c3nc4ccccc4c(=O)[nH]3)C2=N)c1	.	.	1.2µM	.	.	1.5µM
CCc1ccc(NSc2ccccc2[N+](=O)[O-])cc1	.	.	?	?	?	?
Cc1ccc(C(C(=O)NC2CCCCC2)N(Cc2cccnc2)C(=O)c2csnn2)cc1 (stereo unspecified)	.	.	.	.	.	.
CCn1c(=O)c2cc(C(=O)Nc3cc(OC)c(OC)c(OC)c3)sc2c2ccccc21	.	/	6.51µM	.	/	9.2µM
Nc1ncnc(Nc2ccc(Cl)cc2)n1	/	/	.	/	/	.
CN(C)C(=O)C(OC(=O)c1ccc2ccccc2n1)c1ccccc1 (stereo unspecified)	.	.	.	.	.	.
CCOc1cc(/C=C2\SC(=O)N(c3ccc(O)cc3)C2=O)ccc1O	.	.	?	?	?	?
CNC(=S)N1N=C(c2ccc(Br)cc2)CC1c1ccc(N(C)C)cc1 (stereo unspecified)	.	.	?	.	.	?
COc1ccc(-c2noc(CN(C)S(=O)(=O)c3ccccc3)n2)cc1OC	.	.	?	.	.	16µM
O=C(NCC1Cc2cccc(-c3ncccn3)c2O1)C1CCCO1 (stereo unspecified)	/	/	.	/	/	.[9.04 µM]
CC(=O)c1ccc(OC2(C)CCN(Cc3cccn3-c3nccs3)C2)cc1 (stereo unspecified)	.	/	?	?	.	?
COc1ccccc1NC(=O)c1nnn(-c2ccc(F)cc2)c1C	.	/	.	.	/	.
C[C@H](CO)N1C[C@H](C)[C@@H](CN(C)C(=O)NC2CCCCC2)Oc2c(NS(=O)(=O)c3ccc(F)cc3)cccc2C1=O	.	.	?	.	.	.
